# Laboratory results from PMC7862700, “An all-to-all approach to the identification of sequence-specific readers for epigenetic DNA modifications on cytosine”.
# How the values were obtained:
# Assay in all cases: DAPPL (digital affinity profiling via proximity ligation, sequencing); 10 mM Tris-HCl pH 7.5, 50 mM NaCl, 1 mM DTT, 4% glycerol, room temperature, 30 min; GST-TFs on glutathione beads, 16-mer random dsDNA library, 0.1% formaldehyde crosslink after washing; high values mean tight binding
# Details in all cases: protein: recombinant; tags: N-terminal GST; dsDNA, one strand shown
# FLI1 = target: T1, FLI1 (Homo sapiens, UniProt Q01543 1-452)
# T1 sequence: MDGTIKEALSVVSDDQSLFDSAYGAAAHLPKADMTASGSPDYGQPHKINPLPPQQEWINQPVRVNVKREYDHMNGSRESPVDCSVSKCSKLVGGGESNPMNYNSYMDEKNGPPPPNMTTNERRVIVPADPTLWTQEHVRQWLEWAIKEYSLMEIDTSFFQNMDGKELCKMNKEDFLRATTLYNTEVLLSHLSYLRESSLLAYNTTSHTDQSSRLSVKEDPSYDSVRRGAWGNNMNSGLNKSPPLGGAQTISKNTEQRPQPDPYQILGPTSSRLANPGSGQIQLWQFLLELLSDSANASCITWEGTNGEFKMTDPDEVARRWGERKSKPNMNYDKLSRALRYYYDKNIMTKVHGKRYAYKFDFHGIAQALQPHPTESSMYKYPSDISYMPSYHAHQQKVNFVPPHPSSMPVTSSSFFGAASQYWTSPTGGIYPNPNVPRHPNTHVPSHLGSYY
# In short: (§1)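 GST fusions of human transcription factors were expressed in yeast and captured with glutathione beads. Once given DNA barcodes and pooled alongside a tag-only sample, they were incubated for 30 min at room temperature with 200 nmole of a random double-stranded 16-mer DNA library in Tris/NaCl/DTT/glycerol buffer, then washed, crosslinked (0.1% formaldehyde), proximity-ligated, PCR-amplified and sequenced on an Illumina NextSeq500. The binding signal of each hexamer is its read frequency for a factor divided by its frequency for the tag-only sample.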
# ELK1 = target: T2, ELK1 (Homo sapiens, UniProt P19419 1-428)
# T2 sequence: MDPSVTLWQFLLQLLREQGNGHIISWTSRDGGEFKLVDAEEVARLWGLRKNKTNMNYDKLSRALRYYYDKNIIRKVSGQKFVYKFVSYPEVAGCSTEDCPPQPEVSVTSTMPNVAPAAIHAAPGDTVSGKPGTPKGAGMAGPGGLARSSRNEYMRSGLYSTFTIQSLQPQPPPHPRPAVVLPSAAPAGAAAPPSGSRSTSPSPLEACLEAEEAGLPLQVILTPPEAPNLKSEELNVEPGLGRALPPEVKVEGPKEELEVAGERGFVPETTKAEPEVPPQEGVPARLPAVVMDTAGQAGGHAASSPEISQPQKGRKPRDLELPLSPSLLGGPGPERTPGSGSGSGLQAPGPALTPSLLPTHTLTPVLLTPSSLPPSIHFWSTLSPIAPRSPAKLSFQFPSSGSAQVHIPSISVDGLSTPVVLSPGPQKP
# In short: as §1
# GABPA = target: T3, GABPA (Homo sapiens, UniProt Q06546 1-454)
# T3 sequence: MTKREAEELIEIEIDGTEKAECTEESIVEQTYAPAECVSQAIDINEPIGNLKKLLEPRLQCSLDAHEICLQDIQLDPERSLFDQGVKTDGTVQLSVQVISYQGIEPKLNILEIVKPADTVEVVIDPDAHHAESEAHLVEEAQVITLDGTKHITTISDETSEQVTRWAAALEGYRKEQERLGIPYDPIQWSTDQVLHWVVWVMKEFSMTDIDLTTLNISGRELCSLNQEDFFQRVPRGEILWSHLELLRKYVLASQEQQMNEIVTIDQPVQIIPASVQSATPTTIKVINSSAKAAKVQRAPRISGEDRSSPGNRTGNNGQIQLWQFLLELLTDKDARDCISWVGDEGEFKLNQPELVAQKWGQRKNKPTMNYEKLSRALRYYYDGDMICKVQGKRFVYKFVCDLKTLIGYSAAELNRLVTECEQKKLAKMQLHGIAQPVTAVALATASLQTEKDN
# In short: as §1
# ERG = target: T4, ERG (Homo sapiens, UniProt P11308 1-479)
# T4 sequence: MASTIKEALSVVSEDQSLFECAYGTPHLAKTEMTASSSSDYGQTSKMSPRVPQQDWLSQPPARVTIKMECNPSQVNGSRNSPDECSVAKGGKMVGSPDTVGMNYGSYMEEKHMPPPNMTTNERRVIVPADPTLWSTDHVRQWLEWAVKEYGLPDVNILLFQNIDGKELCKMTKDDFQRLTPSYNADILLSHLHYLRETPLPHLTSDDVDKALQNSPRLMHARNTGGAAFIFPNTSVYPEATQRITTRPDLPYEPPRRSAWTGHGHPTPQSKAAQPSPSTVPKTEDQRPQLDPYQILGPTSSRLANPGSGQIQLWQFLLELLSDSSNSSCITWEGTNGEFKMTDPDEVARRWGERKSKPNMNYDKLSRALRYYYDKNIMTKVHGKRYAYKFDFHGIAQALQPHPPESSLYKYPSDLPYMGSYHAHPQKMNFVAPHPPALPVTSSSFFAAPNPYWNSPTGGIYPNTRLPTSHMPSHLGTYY
# In short: as §1
# ELF1 = ELF1 (Homo sapiens, UniProt P32519 1-619)
# In short: as §1
# EHF = target: T5, EHF (Homo sapiens, UniProt Q9NZC4 1-300)
# T5 sequence: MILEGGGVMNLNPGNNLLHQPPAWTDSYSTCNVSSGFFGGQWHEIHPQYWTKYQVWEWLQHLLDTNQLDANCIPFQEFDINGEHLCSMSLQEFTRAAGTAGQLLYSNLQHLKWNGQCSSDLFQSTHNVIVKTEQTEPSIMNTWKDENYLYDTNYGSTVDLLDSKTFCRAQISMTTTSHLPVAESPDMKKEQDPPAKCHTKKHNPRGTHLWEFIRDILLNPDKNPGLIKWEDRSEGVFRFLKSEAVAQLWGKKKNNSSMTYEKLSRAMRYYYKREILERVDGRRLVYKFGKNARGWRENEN
# In short: as §1
# SPI1 = SPI1 (Homo sapiens, UniProt P17947 1-270)
# In short: as §1
# SPIB = SPIB (Homo sapiens, UniProt Q01892 1-262)
# In short: as §1
# ELK3 = target: T6, ELK3 (Homo sapiens, UniProt P41970 1-407)
# T6 sequence: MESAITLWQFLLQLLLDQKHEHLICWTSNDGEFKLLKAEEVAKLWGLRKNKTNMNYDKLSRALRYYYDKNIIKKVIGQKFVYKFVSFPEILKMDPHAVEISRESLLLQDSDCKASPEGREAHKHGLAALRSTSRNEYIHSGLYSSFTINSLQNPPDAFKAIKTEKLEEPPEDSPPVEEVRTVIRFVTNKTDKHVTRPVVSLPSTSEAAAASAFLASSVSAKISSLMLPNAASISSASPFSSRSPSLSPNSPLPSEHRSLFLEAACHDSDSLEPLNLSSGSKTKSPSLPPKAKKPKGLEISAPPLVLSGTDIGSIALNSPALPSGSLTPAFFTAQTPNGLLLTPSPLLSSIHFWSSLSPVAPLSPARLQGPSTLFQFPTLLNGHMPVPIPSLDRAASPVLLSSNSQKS
# In short: as §1
# Sequence of ELF1 (P32519 whole entry): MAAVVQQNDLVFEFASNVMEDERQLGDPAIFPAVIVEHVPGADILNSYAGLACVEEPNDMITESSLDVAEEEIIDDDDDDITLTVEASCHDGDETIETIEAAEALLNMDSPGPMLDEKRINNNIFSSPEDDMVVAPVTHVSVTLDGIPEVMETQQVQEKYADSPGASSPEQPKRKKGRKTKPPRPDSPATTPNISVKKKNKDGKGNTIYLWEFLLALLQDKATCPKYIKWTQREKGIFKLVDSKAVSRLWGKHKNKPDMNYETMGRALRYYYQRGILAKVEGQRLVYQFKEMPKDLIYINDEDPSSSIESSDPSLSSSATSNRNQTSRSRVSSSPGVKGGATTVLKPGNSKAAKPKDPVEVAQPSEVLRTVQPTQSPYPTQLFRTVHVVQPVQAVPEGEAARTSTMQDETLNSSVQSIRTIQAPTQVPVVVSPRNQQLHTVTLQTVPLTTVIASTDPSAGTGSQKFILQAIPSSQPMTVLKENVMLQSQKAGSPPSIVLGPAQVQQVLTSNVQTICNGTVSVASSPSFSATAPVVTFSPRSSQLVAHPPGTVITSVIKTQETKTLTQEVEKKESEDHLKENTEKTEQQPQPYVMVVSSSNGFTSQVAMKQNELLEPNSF
# Sequence of SPIB (Q01892 whole entry): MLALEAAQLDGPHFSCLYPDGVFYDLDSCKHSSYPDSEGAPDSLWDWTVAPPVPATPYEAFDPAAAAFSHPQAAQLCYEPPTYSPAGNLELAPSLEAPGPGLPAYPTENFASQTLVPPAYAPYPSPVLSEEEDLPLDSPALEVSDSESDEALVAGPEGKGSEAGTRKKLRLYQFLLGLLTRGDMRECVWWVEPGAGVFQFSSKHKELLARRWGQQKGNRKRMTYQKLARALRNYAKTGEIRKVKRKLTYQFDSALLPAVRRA
Sequence,binding signal (FLI1),binding signal (ELK1),binding signal (GABPA),binding signal (ERG),binding signal (ELF1),binding signal (EHF),binding signal (SPI1),binding signal (SPIB),binding signal (ELK3)
TGCATG,"1.12 fold enrichment (6-mer frequency, TF over GST control)","1.09 fold enrichment (6-mer frequency, TF over GST control)","1.13 fold enrichment (6-mer frequency, TF over GST control)","1.13 fold enrichment (6-mer frequency, TF over GST control)","1.15 fold enrichment (6-mer frequency, TF over GST control)","1.15 fold enrichment (6-mer frequency, TF over GST control)","1.02 fold enrichment (6-mer frequency, TF over GST control)","1.14 fold enrichment (6-mer frequency, TF over GST control)","1.14 fold enrichment (6-mer frequency, TF over GST control)"
TATCTG,"1.3 fold enrichment (6-mer frequency, TF over GST control)","1.12 fold enrichment (6-mer frequency, TF over GST control)","1.21 fold enrichment (6-mer frequency, TF over GST control)","1.25 fold enrichment (6-mer frequency, TF over GST control)","1.26 fold enrichment (6-mer frequency, TF over GST control)","1.16 fold enrichment (6-mer frequency, TF over GST control)","1.21 fold enrichment (6-mer frequency, TF over GST control)","1.16 fold enrichment (6-mer frequency, TF over GST control)","1.21 fold enrichment (6-mer frequency, TF over GST control)"
GGTACT,"1.25 fold enrichment (6-mer frequency, TF over GST control)","1.21 fold enrichment (6-mer frequency, TF over GST control)","1.31 fold enrichment (6-mer frequency, TF over GST control)","1.24 fold enrichment (6-mer frequency, TF over GST control)","1.32 fold enrichment (6-mer frequency, TF over GST control)","1.25 fold enrichment (6-mer frequency, TF over GST control)","1.19 fold enrichment (6-mer frequency, TF over GST control)","1.15 fold enrichment (6-mer frequency, TF over GST control)","1.35 fold enrichment (6-mer frequency, TF over GST control)"
TGCCCT,"1.21 fold enrichment (6-mer frequency, TF over GST control)","1.25 fold enrichment (6-mer frequency, TF over GST control)","1.21 fold enrichment (6-mer frequency, TF over GST control)","1.09 fold enrichment (6-mer frequency, TF over GST control)","1.25 fold enrichment (6-mer frequency, TF over GST control)","1.12 fold enrichment (6-mer frequency, TF over GST control)","1.15 fold enrichment (6-mer frequency, TF over GST control)","1.16 fold enrichment (6-mer frequency, TF over GST control)","1.07 fold enrichment (6-mer frequency, TF over GST control)"
AAGTTT,"1.42 fold enrichment (6-mer frequency, TF over GST control)","1.48 fold enrichment (6-mer frequency, TF over GST control)","1.42 fold enrichment (6-mer frequency, TF over GST control)","1.36 fold enrichment (6-mer frequency, TF over GST control)","1.37 fold enrichment (6-mer frequency, TF over GST control)","1.5 fold enrichment (6-mer frequency, TF over GST control)","1.45 fold enrichment (6-mer frequency, TF over GST control)","1.6 fold enrichment (6-mer frequency, TF over GST control)","1.44 fold enrichment (6-mer frequency, TF over GST control)"
TTCGAT,"1.32 fold enrichment (6-mer frequency, TF over GST control)","1.23 fold enrichment (6-mer frequency, TF over GST control)","1.22 fold enrichment (6-mer frequency, TF over GST control)","1.43 fold enrichment (6-mer frequency, TF over GST control)","1.41 fold enrichment (6-mer frequency, TF over GST control)","1.38 fold enrichment (6-mer frequency, TF over GST control)","1.29 fold enrichment (6-mer frequency, TF over GST control)","1.24 fold enrichment (6-mer frequency, TF over GST control)","1.32 fold enrichment (6-mer frequency, TF over GST control)"
AATAGG,"1.15 fold enrichment (6-mer frequency, TF over GST control)","1.11 fold enrichment (6-mer frequency, TF over GST control)","1.15 fold enrichment (6-mer frequency, TF over GST control)","1.2 fold enrichment (6-mer frequency, TF over GST control)","1.08 fold enrichment (6-mer frequency, TF over GST control)","1.27 fold enrichment (6-mer frequency, TF over GST control)","1.37 fold enrichment (6-mer frequency, TF over GST control)","1.22 fold enrichment (6-mer frequency, TF over GST control)","1.14 fold enrichment (6-mer frequency, TF over GST control)"
